Hits are enriched below; roughly 1.4% of the tested compounds scored in any of these assays.
MmCpn inh: inhibitors of Methanococcus maripaludis chaperonin TRiC (MmCpn); Potency, µM (highest dose often 76.9 µM), for inactives: at the highest dose activity, negative = inhibition, hits mostly inhibitors; AID 504842; purified Mm-Cpn ATPase, ADP Transcreener TR-FRET; actives 0.031% (n = 330,000); also: potency is read from the fitted curve at half-maximal effect; % is scaled to controls: 0 for no effect and ±100 for the full control effect; nearly all actives have a fitted effect of over 80% in size
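ATPase read-out: TR-FRET ADP immunoassay (anti-ADP Eu cryptate vs ADP-d2), ex 320 nm, em 590/665 nm; signal drops as ADP forms. Enzyme 25 nM, ATP 10 uM, 30 min at 37°C after 10 min compound preincubation.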
S-ASM inh: human S-ASM enzyme inhibition. placental ASM, HMU-PC fluorogenic substrate, 60 min. P17405. Potency, µM (doses to about 57.5 µM), for the others: at the highest dose activity change, negative = inhibition, actives largely listed as inhibitors. actives 0.006% (n = 340,000); also: potency is read from the fitted curve at half-maximal effect
Target sequence (P17405 47-631 limits assumed): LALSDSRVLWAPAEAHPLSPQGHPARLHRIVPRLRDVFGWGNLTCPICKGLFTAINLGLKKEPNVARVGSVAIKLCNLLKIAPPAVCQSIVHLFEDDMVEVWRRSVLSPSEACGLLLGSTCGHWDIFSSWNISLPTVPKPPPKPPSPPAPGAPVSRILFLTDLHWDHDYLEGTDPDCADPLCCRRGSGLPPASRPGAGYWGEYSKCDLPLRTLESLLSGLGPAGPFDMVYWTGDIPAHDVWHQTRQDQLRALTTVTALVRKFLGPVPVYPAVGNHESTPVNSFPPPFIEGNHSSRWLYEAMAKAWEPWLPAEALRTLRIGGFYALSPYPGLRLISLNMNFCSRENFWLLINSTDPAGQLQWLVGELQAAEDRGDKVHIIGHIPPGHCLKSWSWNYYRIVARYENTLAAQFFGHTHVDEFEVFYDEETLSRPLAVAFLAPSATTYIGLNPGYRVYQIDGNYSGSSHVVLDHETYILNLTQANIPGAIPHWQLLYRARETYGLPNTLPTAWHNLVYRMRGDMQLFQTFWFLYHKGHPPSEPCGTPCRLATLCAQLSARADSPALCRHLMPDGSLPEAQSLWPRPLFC
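Human placenta-derived ASM preincubated with compound 10 min at room temperature, then reacted with 9 uM (final) fluorogenic HMU-PC substrate for 60 min at 37 C. Stop solution raises pH to 10; fluorescence read at Ex 386/Em 447 nm.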
p53 reactivation: mutant p53 re-activation in reporter cells; AID 504706; actives 0.063% (n = 320,000); Potency, µM (doses to about 92.2 µM), inactives show top-dose activity change, positive = activation, actives largely listed as activators; H1299 p53-A138V BP100-luciferase reporter, luminescence, 24 h; also: potency is read from the fitted curve at half-maximal effect; % of control where 0% means no effect; nearly all actives have a fitted effect of over 45% in size
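p53-null H1299 cells stably carrying temperature-sensitive p53-A138V and a BP100-luciferase reporter were pinned with compounds (4-point, 1:5 series) and held 24 hrs at 37 deg C. Luminescence was read 10 min after detection reagent.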
KCNH2 WT inh: inhibitors of human wildtype KCNH2 potassium channel | activity change, % at 1.84 µM | AID 720551 | U2OS, BacMam KCNH2, thallium flux FluxOr; active compounds read low | Q12809 | actives 0.37% (n = 340,000);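 active = maximum activity change below -70%; inconclusive = maximum activity change between -70% and -50%; inactive = maximum activity change above -50%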; also: % is scaled to controls: 0 for no effect and ±100 for the full control effect
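U2OS cells were transduced with wild-type KCNH2 virus (2.03 x 10^8 / mL) for 4 h at room temperature, then cultured overnight at 37 C. Thallium flux was read with FluxOr dye. Rate constants were normalized to DMSO controls.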
KCNH2 3.1 block: inhibitors of human KCNH2 3.1 potassium channel isoform; actives 0.95% (n = 340,000); U2OS KCNH2 3.1, thallium flux FluxOr; active compounds read low; activity change, % (tested at about 1.8 µM);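 active = maximum activity change below -70%; inconclusive = maximum activity change from -70% to -50%; inactive = maximum activity change above -50%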;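 also: thallium influx rate constant from kinetic fluorescence after stimulation buffer; % is scaled to controls: 0 for no effect and ±100 for the full control effect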
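Channel expression came from 3.1 mutant virus (1.77 x 10^8 /mL) applied to suspended U2OS cells for 4 h. Flux was tracked with FluxOr dye plus Red40 quencher, and kinetic rate constants normalized to controls.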
uPA generation: blocks generation of uPA at the cell surface; actives 0.31% (n = 330,000); cell surface uPA generation assay, qHTS; Potency, µM (titrated, usually from 38.3 µM), for inactives: at the highest dose activity change, negative = inhibition, most hits filed as inhibitors; active = well fitted inhibition curve with a large enough effect; inconclusive = small, poorly fitted or top-dose-only effect; inactive = no such curve, though single readings can be large or run the other way; tested in mouse RAW 264.7 cells; also: potency is read from the fitted curve at half-maximal effect; % is scaled to controls: 0 for no effect and ±100 for the full control effect; nearly all actives have a fitted effect of over 55% in size
An asterisk follows results filed as active. Unless noted, calls follow the shape of the dose curve; as a rule, active = well fitted curve in the direction sought with a large enough effect; inconclusive = small, poorly fitted or top-dose-only effect, or another doubt; inactive = no such curve, though single readings can be large; an effect the other way counts as inactive or inconclusive.

What do the screens show for `O=C(N/N=C/c1cccc2cccnc12)c1ccccc1O`?
MmCpn inh: 0%; S-ASM inh: -4%; p53 reactivation: inconclusive; KCNH2 WT inh: -5; KCNH2 3.1 block: -16; uPA generation: 5µM*

How did CCOc1ccc2c(c1)sc(N)[n+]2Cc1cc(C)cc2cccnc12 do in these assays?
MmCpn inh: -1%; S-ASM inh: -4%; p53 reactivation: -23%; KCNH2 WT inh: 16; KCNH2 3.1 block: -88*; uPA generation: -8%

Results for Cc1ccc(Nc2c(-c3ccccn3)nc3cc(C)ccn23)cc1 ?
MmCpn inh: -1%; S-ASM inh: 12%; p53 reactivation: inconclusive; KCNH2 WT inh: 3; KCNH2 3.1 block: -24; uPA generation: -2%

Results for COc1ccccc1CNS(=O)(=O)c1ccc(-c2cnc(C3CC3)o2)cc1 ?
MmCpn inh: 0%; S-ASM inh: 2%; p53 reactivation: -2%; KCNH2 WT inh: -14; KCNH2 3.1 block: -12; uPA generation: 0.28µM*

What do the screens show for `CCOCCCN(C)C1CCN(C(=O)c2oc3ccccc3c2NC(=O)COc2ccc(F)cc2)CC1`?
MmCpn inh: -6%; S-ASM inh: 0%; p53 reactivation: 19%; KCNH2 WT inh: -42; KCNH2 3.1 block: -100*; uPA generation: -8%

What do the screens show for `O=C(Cn1nnc(-c2ccc(N3CCOCC3)cc2)n1)OC1CCCCC1`?
MmCpn inh: 0%; S-ASM inh: -8%; p53 reactivation: 29%; KCNH2 WT inh: -10; KCNH2 3.1 block: -13; uPA generation: 1%

Results for O=C(NCCc1nc2ccccc2[nH]1)/C(=C/c1ccc(F)cc1)NC(=O)c1ccco1 ?
MmCpn inh: -1%; S-ASM inh: 2%; p53 reactivation: -1%; KCNH2 WT inh: -72*; KCNH2 3.1 block: 0; uPA generation: -5%

How did Cc1ccccc1Oc1ccc2c(c1)[C@@H]1C[C@H]3[C@@H](C(=O)N1CC2)[C@H](C)ON3C do in these assays?
S-ASM inh: 13%; KCNH2 WT inh: -5; KCNH2 3.1 block: -26; uPA generation: -4%

What do the screens show for `COc1ccc(N2C[C@H](Cc3ccccc3)[C@@H](CC(=O)Nc3ccccc3)C2=O)cc1`?
KCNH2 WT inh: -1; KCNH2 3.1 block: 1

Results for CC(C)Oc1ccc(S(=O)(=O)N2CCOCC2)cc1NC(=O)C1COc2ccccc2O1 (stereo not given) ?
MmCpn inh: 0%; S-ASM inh: -18%; p53 reactivation: -8%; KCNH2 WT inh: -24; KCNH2 3.1 block: -23; uPA generation: 22%

Results for S=c1[nH]nc(-c2cccnc2)o1 ?
MmCpn inh: inconclusive; S-ASM inh: 7%; p53 reactivation: -1%; KCNH2 WT inh: -1; KCNH2 3.1 block: 10

Results for CC1(C)C(=O)N(CCN2CCC(C(=O)c3ccc(F)cc3)CC2)c2ccccc21 ?
MmCpn inh: -2%; S-ASM inh: 2%; p53 reactivation: -2%; KCNH2 WT inh: 17; KCNH2 3.1 block: -75*; uPA generation: -7%

What do the screens show for `CCN1CCN(c2ccc(S(=O)(=O)N3CCOCC3)cc2NC(=O)/C=C/c2ccc([N+](=O)[O-])cc2)CC1`?
MmCpn inh: 0%; S-ASM inh: -3%; p53 reactivation: 10%; KCNH2 WT inh: -7; KCNH2 3.1 block: -75*; uPA generation: 0%

How did Oc1ccc(-c2cnc(-c3ccc(O)cc3)nc2)cc1 do in these assays?
MmCpn inh: -3%; S-ASM inh: -1%; p53 reactivation: 14µM*; KCNH2 WT inh: 9; KCNH2 3.1 block: 6; uPA generation: -5%

Results for COc1ccc(C(C)=O)cc1COC(=O)C(CO)NS(=O)(=O)c1ccc(Br)cc1 (stereo not given) ?
MmCpn inh: 1%; S-ASM inh: 0%; p53 reactivation: -2%; KCNH2 WT inh: 9; KCNH2 3.1 block: -79*; uPA generation: -1%

Results for O=C(COC(=O)c1ccc(Cl)c(S(=O)(=O)N2CCCCC2)c1)NC1CCCCC1 ?
KCNH2 WT inh: 16; KCNH2 3.1 block: -2

Results for Cc1ccc(C)c(C(=O)COC(=O)c2cc(S(=O)(=O)N3CCOCC3)ccc2F)c1 ?
KCNH2 WT inh: -77*; KCNH2 3.1 block: 2

Results for Cc1ccc2c(c1)COc1c3ccc(C(=O)O)cc3nn1-2 ?
MmCpn inh: 1%; S-ASM inh: 20%; p53 reactivation: -8%; uPA generation: inconclusive

Results for Cc1nc(N2CCN(c3ccccn3)CC2)c2c(C)c(C(=O)Nc3ccc(Cl)cc3)sc2n1 ?
MmCpn inh: -4%; S-ASM inh: -12%; p53 reactivation: 3%; KCNH2 WT inh: -26; KCNH2 3.1 block: -38; uPA generation: 8%

Results for Cc1noc(/C=C/c2nn(C)cc2Cl)c1[N+](=O)[O-] ?
MmCpn inh: inconclusive; S-ASM inh: 3%; p53 reactivation: -13%; KCNH2 WT inh: -2; KCNH2 3.1 block: -21; uPA generation: 4.5µM*

Results for Cn1cc(CN2CCCC(C(=O)Nc3ccc(-c4cccc(F)c4)cc3)C2)cn1 (stereo not given) ?
MmCpn inh: -1%; S-ASM inh: -1%; p53 reactivation: 0%; KCNH2 WT inh: 28; KCNH2 3.1 block: inconclusive; uPA generation: 8.9µM*

Results for Clc1cccc(-c2ccc3ncnc(NCc4ccc5c(c4)OCO5)c3c2)c1 ?
MmCpn inh: -3%

How did CC(NC(=O)C(C)N1CCN(S(=O)(=O)c2ccccc2)CC1)c1ccccc1 (stereo not given) do in these assays?
MmCpn inh: 1%; S-ASM inh: 3%; p53 reactivation: -1%; KCNH2 WT inh: -13; KCNH2 3.1 block: 3; uPA generation: 0%

How did CCOc1ccccc1CN1CCN(Cc2c[nH]c3ccccc23)CC1CCO (stereo not given) do in these assays?
MmCpn inh: 1%; S-ASM inh: 2%; KCNH2 WT inh: 0; KCNH2 3.1 block: -1; uPA generation: -25%

What do the screens show for `COc1ccccc1N1CCN(C/C(C)=C/c2ccccc2)CC1`?
MmCpn inh: -1%; S-ASM inh: 6%; p53 reactivation: -7%; KCNH2 WT inh: 33; KCNH2 3.1 block: -98*

How did Cc1c(C#N)c(NC(=O)CCl)n(Cc2ccccc2)c1C do in these assays?
MmCpn inh: -1%; S-ASM inh: -3%; p53 reactivation: -13%; KCNH2 WT inh: -14; KCNH2 3.1 block: -2; uPA generation: -10%

Assay outcomes from PubChem.
